Measurements published in PubChem BioAssay AID651956 (Broad Institute, 2012).
Results with a measured potency or affinity are listed apart. Results filed as inconclusive are left out.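 The calls were made as follows: active = in every test run, a fitted half-maximal concentration for signal decrease at or below twice the highest tested concentration; inconclusive = runs disagree, flat 30 to 70% decrease, or poor fit; inactive = the rest.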

assay: miR-122 activators in hepatoma reporter cells, dose response, cell-based, Huh7 psiCHECK-miR122, Renilla luciferase, cherry-picked (AID 651956); conditions: 48 h; series mostly up to 35 µM; activity change, negative = signal decrease: at the top concentration;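 also: Renilla luciferase from a miR-122 sensor reporter so lower signal means miR-122 activation; 0% = median neutral control wells and -100% = median positive control wells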

Activity change, negative = signal decrease, inactive:
CNC(=O)C[C@@H]1CC[C@@H]2[C@@H](COc3ccc(NC(=O)c4ccccc4OC)cc3C(=O)N2C)O1 124%, CCCNC(=O)Nc1ccc2c(c1)C(=O)N(C)[C@@H]1CC[C@@H](CC(=O)NCC3CCCCC3)O[C@H]1CO2 71.2%, COc1ccc(CN2CCc3c([nH]c4ccccc34)C2)c(OC)c1C -17.6%, CN(C[C@H]1[C@H](c2ccccc2)[C@@H](CO)N1CC1CC1)C(=O)c1cccc(F)c1 105% [at 30 µM], C[C@H]1CN([C@@H](C)CO)S(=O)(=O)c2ccc(C3=CCCC3)cc2O[C@H]1CN(C)Cc1cccnc1 8.03%, CN1C(=O)c2cc(NC(=O)c3cccc(C(F)(F)F)c3)ccc2OC[C@@H]2O[C@@H](CC(=O)NCCN3CCCC3)CC[C@@H]21 -24.5%, Cc1ccccc1NC(=O)Nc1ccc2c(c1)C(=O)N(C)[C@H]1CC[C@@H](CC(=O)O)O[C@H]1CO2 387% [at 30 µM], Cc1ccc(OCC(O)Cn2c(=N)n(Cc3ccccc3)c3ccccc32)cc1 (centres undefined) 19.9%, COc1cccc(-c2nn(-c3ccccc3)cc2CO)c1 -36.7%, O=C(c1ccccc1)N1C[C@H]2[C@@H](c3ccccc31)[C@@H](CO)N2C(=O)CN1CCOCC1 121%, COCC(=O)N(C[C@H]1N[C@@H](CO)[C@@H]1c1ccc(C2=CCCC2)cc1)C(C)C -21.5%, CCN(C[C@H]1N[C@@H](CO)[C@@H]1c1ccc(C2=CCCC2)cc1)C(=O)c1ccncc1 -9.09%, CCC(=O)N1[C@H](CN(C)C(C)=O)[C@H](c2ccc(-c3cccnc3)cc2)[C@@H]1CO -27.9%, CC(=O)N1[C@H](CO)[C@H](c2ccccc2)[C@@H]1CN(C(=O)c1ccc(F)cc1)C(C)C 6.99%, Cc1cc(C(=O)Nc2ccc3c(c2)C(=O)N(C)[C@H]2CC[C@@H](CC(=O)N[C@@H](C)c4ccccc4)O[C@H]2CO3)no1 108%, COc1cccc(C(=O)Nc2ccc3c(c2)C(=O)N(C)[C@@H]2CC[C@@H](CC(=O)NCc4ccc(F)cc4)O[C@@H]2CO3)c1 22.5%, COCC(=O)N(C[C@H]1[C@H](c2ccccc2)[C@H](CO)N1C(=O)NC(C)C)C(C)C 472% [at 30 µM], CNC(=O)C[C@H]1CC[C@H]2[C@H](COc3ccc(NC(=O)c4cccc(OC)c4)cc3C(=O)N2C)O1 16.2%, C/C=C/c1ccc([C@H]2[C@@H](CO)N(C(=O)CC)[C@H]2CNC(=O)CC)cc1 7.81%, CCN(CC)CCNc1nc(-c2ccccc2)nnc1C(F)(F)F -20.6%, C/C=C/c1ccc([C@H]2[C@@H](CO)N[C@@H]2CN(CC(C)C)C(=O)c2ccccn2)cc1 179%, Cc1noc(C)c1NC(=O)Nc1ccc2c(c1)C(=O)N(C)[C@@H]1CC[C@H](CC(=O)N[C@H]3CCN(Cc4ccccc4)C3)O[C@H]1CO2 231%, COCCNC(=O)C[C@H]1CC[C@@H]2[C@H](COc3ccc(NC(=O)c4cnccn4)cc3C(=O)N2C)O1 42% [at 30 µM], CO[C@@H]1CN(C)C(=O)c2ccc(NC(=O)c3nc4ccccc4s3)cc2OC[C@H](C)N(Cc2cccnc2)C[C@H]1C -9.21%, C/C=C/c1ccc([C@H]2[C@@H](CO)N[C@@H]2CN(CC)C(=O)CN2CCOCC2)cc1 10.4%, CN1C(=O)c2cc(NC(=O)Nc3ccccc3F)ccc2OC[C@@H]2O[C@@H](CC(=O)NCc3ccc(-c4ccccc4)cc3)CC[C@@H]21 111%, C[C@@H]1CN([C@@H](C)CO)S(=O)(=O)c2ccc(C#Cc3ccccc3F)cc2O[C@H]1CN(C)C(=O)c1ccc2c(c1)OCO2 -53.2%, C[C@@H]1CN([C@H](C)CO)S(=O)(=O)c2ccc(C3=CCCCC3)cc2O[C@@H]1CN(C)C(=O)Nc1ccc2c(c1)OCO2 -88.8%, CN1C(=O)c2cc(NC(=O)c3cccs3)ccc2OC[C@H]2O[C@@H](CC(=O)N3CCCCC3)CC[C@H]21 -31.5%, COCC(=O)NC[C@H]1[C@@H](c2ccc(C3=CCCC3)cc2)[C@H](CO)N1C(=O)C1CC1 -28.3%, COc1ccc(CNC(=O)C[C@H]2CC[C@H]3[C@H](COc4ccc(NC(=O)C(C)C)cc4C(=O)N3C)O2)cc1 55.2%, CN1C(=O)c2cc(NC(=O)c3cccs3)ccc2OC[C@@H]2O[C@@H](CC(=O)NCCN3CCCCC3)CC[C@@H]21 58.8% [at 30 µM], CN(C)C(=O)C[C@@H]1CC[C@@H]2[C@@H](COc3ccc(NC(=O)C4CC4)cc3C(=O)N2C)O1 -4.71%, COC(=O)C[C@H]1CC[C@@H]2[C@@H](COc3ccc(NC(=O)c4cscn4)cc3C(=O)N2C)O1 -2.42%
